Laboratory results taken from PubChem BioAssay AID624331 (National Center for Advancing Translational Sciences (NCATS), 2012).
Results filed as inconclusive are left out. A call without a number means that no potency is given here. Active and inactive are the calls of the source. Calls follow the shape of the dose curve; as a rule, active = well fitted activation curve with a large enough effect; inconclusive = small, poorly fitted or top-dose-only effect; inactive = no such curve, though single readings can be large or run the other way.

experiment: qHTS assay for re-activators of p53 using a Luc reporter: Hit Validation with no p53 Expressed; conditions: p53-null cells, luciferase reporter counter-screen; series mostly up to 46.1 µM
In short: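 Counter-screen of primary hits in a cell line not transfected with p53, in Opti-MEM with 10% FBS; compounds at several concentrations (10 mM stock, 1:5; top 46.1 µM in well), 24 h at 37 deg C, 5% CO2. Luminescence read after 10 min with Amplite reagent.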
Potency is read from the fitted curve at half-maximal effect.

SMILES | Potency
Cc1ccc(-n2c(C)cc(C(=O)CSc3nnc4ccccn34)c2C)cc1 | 0.731 µM (active)
O=C(Nc1cccnc1Cl)c1cc(-c2ccccc2O)on1 | inactive
CCN(CC)CCn1c(SCC(=O)Nc2ccc3c(c2)CCC3)nc2ccccc2c1=O | 8.2 µM (active)
CCN(CC(=O)NCc1cccs1)c1ccc(S(=O)(=O)N2CCOCC2)cn1 | inactive
Cc1cc(C)cc(OCC(=O)NNC(=O)c2ccccn2)c1 | inactive
Cc1nc(SCC(=O)Nc2nccs2)c(C#N)c(C)c1C | inactive
Cc1ccc(C(=O)Nc2nnc(SCC(=O)N3CCCc4ccccc43)s2)cc1 | inactive
CS(=O)(=O)N1CCC(C(=O)Nc2cc(Cl)c(Cl)cc2Cl)CC1 | inactive
O=C(O)C1C2C=CC(C2)C1C(=O)Nc1ccccc1Br (stereo unspecified) | inactive
CCOc1ccc(-n2c(SCc3nc(-c4cccs4)no3)nnc2-c2ccncc2)cc1 | inactive
CN(C)/C=N/c1cnc(C(=O)c2ccc(Cl)cc2)n1C | inactive
COc1ccc(-c2cc3ccc(F)cc3cn2)cc1 | inactive
Cc1ccc(C(=O)NC(=C(Cl)Cl)S(=O)(=O)c2ccccc2)cc1 | inactive
Cc1ccnc(NC(=O)c2sc3cc(Cl)ccc3c2Cl)c1 | inactive
Cc1ccc(NC(=O)c2ccc(OC(=O)C(C)Oc3ccc(Cl)cc3C)cc2)cc1 (stereo unspecified) | inactive
CS(=O)(=O)n1nc(-c2ccc(Cl)cc2)nc1SCc1ccccc1 | inactive
CCN(CC)C(=O)CSC(=Nc1ccccc1F)NC#N | inactive
CC(=O)/C=C(\C)Nc1ccc(-c2cnc(-c3ccccc3)o2)cc1 | inactive
CC(C)(C)Nc1ncnc2c1cnn2-c1ccccc1 | inactive
Fc1cc(NCc2ccccc2)nc(NCc2ccccc2)n1 | inactive
Nc1c(C(=O)CSc2nc3ccccc3o2)c(=O)[nH]c(=O)n1C1CC1 | inactive
